In PubChem BioAssay (Tox21) one finds Potency data, which are given here for eleven compounds.

The nature of experiment [1]: qHTS assay to identify small molecule antagonists of the vitamin D receptor (VDR) signaling pathway - cell viability counter screen (AID 743225). Also: nearly all actives have a fitted effect of over 50% in size. Also: potency is read from the fitted curve at half-maximal effect. The essentials:
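Parallel cytotoxicity test: VDR-UAS-bla HEK 293T, 3 nM (final) 1-alpha,25-dihydroxyvitamin D3 with test compound, 16 h, 37C. Endpoint is CellTiter-Glo luminescence in the same wells.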

Experiment [2] is described as follows: qHTS assay to identify small molecule agonists of the NFkB signaling pathway - cell viability counter screen (AID 1159515; calls by dose curve; also: nearly all actives have a fitted effect of over 55% in size; also: potency is read from the fitted curve at half-maximal effect). The essentials:
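Using the same wells as the NFkB reporter read, ME-180 NFkB-bla cells given compounds for 5 hr were assessed for viability via CellTiter-Glo, with luminescence taken after a 30 min room-temperature incubation.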
A general note: In qHTS, concentration-response curves come from the screen itself.

Experiment [3] is described as follows: qHTS assay to identify small molecule agonists of the endoplasmic reticulum stress response signaling pathway (AID 1159516; active = well fitted activation curve with a large enough effect in the signal ratio in the repeat runs, not every such curve was filed as active; the % refers to the signal ratio). The method in brief:
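An ESRE-bla HeLa cell assay: compounds were pin-transferred from DMSO onto overnight-plated cells and left 5 hr at 37 C. Substrate was then loaded for 2 hr at room temperature before reading fluorescence at 460 nm and 530 nm.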

A short description of experiment [4]: qHTS assay to identify small molecule agonists of the RXR signaling pathway - cell viability counter screen (AID 1159529). Also: nearly all actives have a fitted effect of over 50% in size. Also: potency is read from the fitted curve at half-maximal effect. The method in brief: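 In this parallel viability measure, GeneBLAzer RXR-alpha HEK 293T cells (2% charcoal-stripped FBS) were given a 5 hr preincubation, treated with compounds 16 hr at 37 C, and read by CellTiter-Glo luminescence.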
Experiment [5] is described as follows: qHTS assay to identify small molecule antagonists of the retinoid acid receptor (RAR) signaling pathway - cell viability counter screen (AID 1159551). Also: nearly all actives have a fitted effect of over 35% in size. Also: potency is read from the fitted curve at half-maximal effect. The method in brief: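 Retinol-stimulated (1 uM final) C3RL4 cells, compound 6 h, 37 C; readout CellTiter-Glo luminescence (ATP) after 30 min RT incubation.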
Experiment [6] in a line: qHTS assay to identify small molecule antagonists of the retinoic acid receptor (RAR) signaling pathway (AID 1159552; also: nearly all actives have a fitted effect of over 50% in size; also: potency is read from the fitted curve at half-maximal effect). The method in brief: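 C3RL4 RARE-luc cells, overnight plating; retinol 1 uM final added right after compound; 6 hr 37 C; luciferase read at 30 min RT.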
Experiment [7] is described as follows: qHTS assay to identify small molecule agonists of the retinoic acid receptor (RAR) signaling pathway (AID 1159553). Also: potency is read from the fitted curve at half-maximal effect. The settings on record: C3RL4 RARE luciferase reporter, agonist, 6 h; activation: at 73.3 µM (top of the series) unless noted. The method in brief: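 Reporter readout comes from luciferase under RARE control in C3RL4 cells; compound exposure lasts 6 hr at 37 C in 5% CO2, and luminescence is recorded following a 30 min room-temperature incubation with reagent.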

Experiment [8] can be described thus: qHTS assay to identify small molecule agonists of the vitamin D receptor (VDR) signaling pathway - cell viability counter screen (AID 743224). Also: nearly all actives have a fitted effect of over 50% in size. The essentials: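 Plated VDR-bla cells (4 h, 37C) received compound, incubated 16 h, then LiveBLAzer substrate 2 h RT; CellTiter-Glo added afterwards, luminescence read at 30 min.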
A short description of experiment [9]: qHTS assay to identify small molecule agonists of the AP-1 signaling pathway - cell viability counter screen (AID 1159525; calls by dose curve; also: nearly all actives have a fitted effect of over 55% in size). The essentials: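 ME-180 AP-1-bla, 2500 cells/well, Opti-MEM + 0.5% dialyzed FBS; overnight 37 °C; cpd 15-pt titration, 5 h 37 °C; CellTiter-Glo 30 min RT; luminescence read; normalised to TOAB and DMSO controls.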
Experiment [10] deals with Retinoic acid receptor RXR-alpha (Homo sapiens) (UniProt P19793). Kind of experiment: qHTS assay to identify small molecule agonists of the RXR signaling pathway (AID 1159527; calls by dose curve; also: nearly all actives have a fitted effect of over 35% in size). The essentials: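 16 hr incubation of compound-treated RXR-alpha-UAS-bla HEK 293T cells (2% charcoal-stripped FBS, 37 C) preceded a 2 hr room-temperature LiveBLAzer FRET substrate step and blue/green fluorescence measurement.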
Sequence of Retinoic acid receptor RXR-alpha (Homo sapiens) (P19793 whole entry, looked up): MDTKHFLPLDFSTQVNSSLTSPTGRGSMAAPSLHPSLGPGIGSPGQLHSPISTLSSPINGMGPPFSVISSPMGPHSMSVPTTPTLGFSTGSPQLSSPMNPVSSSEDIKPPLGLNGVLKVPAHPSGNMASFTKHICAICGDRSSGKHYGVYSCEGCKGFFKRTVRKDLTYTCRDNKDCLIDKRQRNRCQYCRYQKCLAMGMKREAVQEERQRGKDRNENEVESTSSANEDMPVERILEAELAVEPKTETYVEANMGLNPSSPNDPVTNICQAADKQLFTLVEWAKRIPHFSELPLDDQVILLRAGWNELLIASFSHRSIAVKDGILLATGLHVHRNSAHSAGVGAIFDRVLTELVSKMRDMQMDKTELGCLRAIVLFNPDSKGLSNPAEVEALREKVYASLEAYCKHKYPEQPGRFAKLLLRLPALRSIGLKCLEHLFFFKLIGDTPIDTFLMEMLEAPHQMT

The nature of experiment [11]: qHTS assay to identify small molecule agonists of the endoplasmic reticulum stress response signaling pathway - cell viability counter screen (AID 1159517; calls by dose curve). The essentials:
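CellTiter-Glo was added to wells already read for beta-lactamase FRET, and luminescence was recorded 30 min later. Cells: ESRE-bla HeLa, 1,500 per well, compound exposure 5 hr at 37 C.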

A short description of experiment [12]: qHTS assay to identify small molecule antagonists of the retinoid-related orphan receptor gamma (ROR-gamma) signaling pathway - cell viability counter screen (AID 1159520). Also: nearly all actives have a fitted effect of over 50% in size. The essentials: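 Tet-on ROR gamma CHO cells (1,000/well) were plated 4 hr, given compounds in DMSO for 2 hr at 37 C, then induced with 1 uM final doxycycline for 16 hr. Viability was read as ATP by CellTiter-Glo luminescence after 30 min.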

Experiment [13] concerns the target Nuclear receptor ROR-gamma (Homo sapiens) (UniProt P51449). Description: qHTS assay to identify small molecule antagonists of the retinoid-related orphan receptor gamma (ROR-gamma) signaling pathway (AID 1159521; also: nearly all actives have a fitted effect of over 50% in size; also: potency is read from the fitted curve at half-maximal effect). The method in brief:
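Decreased RORE-driven luciferase luminescence indicates antagonism. Tet-on RORγ CHO cells received compound, then 1 uM final doxycycline 2 h later; signal read after 16 h incubation.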

Experiment [14] can be described thus: qHTS assay to identify small molecule agonists of the AP-1 signaling pathway (AID 1159526; calls by dose curve).

Results filed as inconclusive are left out. The source made the active and inactive calls. Unless noted, calls follow the shape of the dose curve; as a rule, active = well fitted curve in the direction sought with a large enough effect in the repeat runs; inconclusive = weak or mixed curves; inactive = no such curve, though single readings can be large; an effect the other way counts as inactive or inconclusive.

Consider `CCOC(=O)c1ccc(C2CCC(NC[C@H](O)COc3ccc(O)c(NS(C)(=O)=O)c3)CC2)cc1` (stereo not given in full), for which the results for the Potency in experiment [1], in experiment [4] and in [6] were 35.9 µM (active), 10.1 µM (active) and 56.4 µM (active), respectively. The Potency result in experiment [2], in experiment [3], in experiment [5] and in experiment [7] was “inactive” each time.
As for `O=C(Nc1ccc2c(O)c(N=Nc3ccc(N=Nc4ccc(S(=O)(=O)O)cc4)cc3)c(S(=O)(=O)O)cc2c1)c1ccccc1`, the Potency result in experiment [8], in [1], in experiment [2], in experiment [3], in experiment [9] and in experiment [10] was “inactive” each time. Also, the Potency result in experiment [4] and in [7] was “inactive” in each case. In [5], the Potency is 24.3 µM (active).
With `C#Cc1ccc(-c2ccccc2F)cc1`, the Potency result in [2], in experiment [11], in experiment [12], in experiment [13], in experiment [9] and in experiment [14] was “inactive” in each case. Further, the Potency entry in experiment [10], in experiment [4], in experiment [5], in experiment [6] and in experiment [7] was “inactive” in each case.
Consider `[Cu+]`, for which the Potency result in experiment [1], in experiment [2], in experiment [3], in [9], in experiment [10] and in experiment [4] was “inactive” throughout. In addition, in experiment [5], the Potency result was “inactive”.
As for `O=C1NC(=O)[C@@H]2CC=CC[C@H]12`, the Potency entry in [8], in experiment [2], in [11], in experiment [12], in experiment [9] and in experiment [14] was “inactive” throughout. For the same compound, the Potency entry in experiment [5], in experiment [6] and in experiment [7] was “inactive” in each case. For the same compound, the Potency in experiment [13] was 54.5 µM (active).
In the case of `CCO[C@@H]1O[C@H](C(COCc2ccccc2)OCc2ccccc2)[C@H](OCc2ccccc2)[C@H]1O` (stereo not given in full), the Potency result in experiment [1], in experiment [3] and in [5] was “inactive” throughout. Moreover, in [2], the Potency was 21.3 µM (active).
In the case of `CCOc1ccc2ccccc2c1C(=O)N[C@@H]1C(=O)N2[C@@H]1SC(C)(C)[C@@H]2C(=O)O`, the Potency result in experiment [8], in experiment [1], in experiment [2], in [11], in [12] and in [13] was “inactive” each time. The Potency result in experiment [9], in experiment [14], in experiment [4], in [5] and in experiment [7] was “inactive” in each case.
Take `O=C(c1ccc(O)c(O)c1)c1ccc(O)cc1O`: the Potency result in [8], in [1], in experiment [2], in [11], in experiment [12] and in [9] was “inactive” throughout. The Potency entry in [14], in [4], in experiment [5] and in experiment [6] was “inactive” throughout. The Potency in experiment [13] is 21.6 µM (active).
With `O=C(O)c1cc(N=Nc2ccc([N+](=O)[O-])cc2)ccc1O`, the Potency result in experiment [1], in experiment [2], in experiment [11], in experiment [12], in experiment [13] and in experiment [9] was “inactive” each time. In addition, the Potency entry in [14], in experiment [4], in experiment [5] and in [6] was “inactive” throughout. In addition, the Potency in experiment [7] was 6.73 µM (active).
In the case of `Cl[Si](Cl)(c1ccccc1)c1ccccc1`, the Potency result in [8], in experiment [2], in [11], in [12], in experiment [13] and in experiment [9] was “inactive” in each case. Also, the Potency result in experiment [14], in [4] and in experiment [5] was “inactive” each time.
For `CCCC1CCC(=O)CC1`, the Potency entry in [8], in [2], in [11], in experiment [12], in experiment [13] and in experiment [9] was “inactive” throughout. Also, the Potency entry in experiment [14], in experiment [10], in experiment [4] and in experiment [5] was “inactive” throughout.
